Test results taken from PubChem BioAssay AID2314 (National Center for Advancing Translational Sciences (NCATS), 2010).
The whole screen tested about 300,000 compounds, of which about 37,000 (12%) were called active. For the sample, actives were picked, then their nearest neighbours and some compounds at random. Unmarked numbers belong to inactive results. No stated cut-off is given here; in the data, active means max response mostly above about 13% (no sharp cut-off); inactive means mostly below about 14%.

assay: Cycloheximide Counterscreen for Small Molecule Inhibitors of Shiga Toxin; conditions: cell reporter, cycloheximide protein synthesis inhibition counterscreen; hits give high values; further: read at 38.3 µM for the half of the compounds with a filed dose; 0% is about no effect

| SMILES | max response |
| --- | --- |
| Cc1ccc(N2C(=O)CC(NCc3ccc4c(c3)OCO4)C2=O)cc1Cl (stereo unspecified) | 24% (active) |
| O=C(c1cccs1)C1C(c2ccc(Br)cc2)NC(=S)NC1(O)C(F)(F)F (stereo unspecified) | 29.2% (active) |
| CC1CCc2c(sc(NC(=O)c3ccc(Cn4cc(Br)cn4)o3)c2C(N)=O)C1 (stereo unspecified) | 0.185% |
| C=CCN1C(=O)C(O)(CC(=O)c2ccccn2)c2ccccc21 (stereo unspecified) | -4.4% |
| CCOc1ccc(N(CC(=O)Nc2ccccc2F)S(=O)(=O)c2c(C)[nH]c(=O)[nH]c2=O)cc1 | 9.46% |
| COc1ccc(S(=O)(=O)N2CCC(C(=O)NCCC(=O)NCc3cccc(OC)c3)CC2)cc1 | -2.91% |
| Cc1cc(C)nc(NC(=O)C(C)N2C(=O)c3ccccc3C2=O)n1 (stereo unspecified) | -0.537% |
| NC(=O)c1oc2ccccc2c1NC(=O)CS(=O)(=O)c1ccccc1 | 14.9% |
| O=C(NC(=S)Nc1cccc2c(O)cccc12)c1cccc(Br)c1 | -1.87% |
| Cc1ccc2cccc(OCCCOc3ccccc3CO)c2n1 | 13.2% (active) |
| COCCNC(=O)c1ccc2c(c1)ncn2-c1ccc(C)c(Cl)c1 | -2.44% |
| COc1ccc(CCNS(=O)(=O)c2cccc([N+](=O)[O-])c2)cc1 | 4.94% |
| CC(CO)NCC12CC3CC(CC(C3)C1)C2 (stereo unspecified) | -1.89% |
| COc1ccc(C(CC(=O)c2ccccc2)S(=O)(=O)c2ccccc2)cc1 (stereo unspecified) | 30% (active) |
| Cc1ccc(Oc2nc(-c3ccccn3)nc3ccccc23)cc1 | 25% (active) |
| CC(=NCc1ccco1)C1=C(O)c2ccccc2C1=O | 24.6% |
| COc1ccccc1CC(=O)NCCc1c[nH]c2ccccc12 | 5.67% |
| COc1ccc(-c2nc3n(c(=O)c2C#N)CCS3)c(OC)c1 | -3.87% |
| COc1ccc(-c2csc(NC(=O)c3ccc(N4C(=O)CCC4=O)cc3)n2)cc1OC | -1.22% |
| O=C(CNC(=O)c1ccccc1)Oc1ccc([N+](=O)[O-])cc1 | 0.695% |
| CCc1ccc(OCC(=O)N(Cc2ccccc2)C2CCS(=O)(=O)C2)cc1 (stereo unspecified) | -3.33% |
| Fc1ccccc1COc1ccccc1CNCc1ccncc1 | -2.19% |
| Cc1ccc(C(=O)N2CCC(n3nccc3NC(=O)Nc3cccc(F)c3)CC2)cn1 | -3.88% |
| O=C(NCc1ccco1)c1nc(-c2ccccc2)n(-c2ccccc2)n1 | -1.99% |

| SMILES | max response |
| --- | --- |
| COc1ccc(C(=O)CN(C(=O)c2ccc(Cl)cc2)N2C(=O)c3ccccc3C2=O)cc1 | -2.08% |
| COc1ccc(C(=O)NCCSc2ccccc2C)cc1 | 46% (active) |
| CCCc1nn2c(=O)cc(CSCC(=O)Nc3cccc(C)c3)nc2s1 | -2.96% |
| O=C(CSc1nnc2ccc(-c3ccncc3)nn12)N1CCCCC1 | -4.64% |
| CC(C)(C)OC(=O)N/N=C/c1ccc(C(=O)O)cc1 | 29.1% (active) |
| O=C(NCc1ccc2c(c1)OCO2)c1cc(F)c(F)cc1Cl | 16.6% |
| CCc1nnc(NS(=O)(=O)c2ccc(NC(=S)NC(=O)c3cccs3)cc2)s1 | 0.706% |
| COc1ccc(S(=O)(=O)NCCCCOc2ccc(Cl)cc2)cc1 | -3.02% |
| O=C(/C=C/Nc1ccccc1OC(F)(F)F)C(F)(F)F | -2.95% |
| CC1CCN(S(=O)(=O)c2ccc3[nH]c(=O)ccc3c2)CC1 | 0.735% |
| CN1CCN(CCNC(=O)Nc2ccccc2[N+](=O)[O-])CC1 | -3.83% |
| Cc1c(C)c(C)c2[nH]c(=S)[nH]c2c1C | 0.294% |
| Cc1cccc(C2c3[nH]c4ccccc4c3CCN2C(=O)c2cc(-c3cccn3C)n[nH]2)n1 (stereo unspecified) | -3.03% |
| COCCc1nn2c(=O)cc(COC(=O)c3cc(OC)c(OC)c(OC)c3)nc2s1 | 3.56% |
| Cc1ccc(-c2nc(C)sc2CC(=O)O)cc1 | -1.04% |
| Brc1ccc(-c2noc(-c3ccccc3)n2)o1 | 60.7% (active) |
| CCCCC(CCC(=O)Nc1ccc(C(=O)OCC)cc1)C(=O)O (stereo unspecified) | 0.691% |
| COc1ccc(CN2CCN(Cc3cn(C)nc3-c3ccccc3)CC2CCO)c(C)c1C (stereo unspecified) | 7.91% |
| CCN1C(=O)C(CC(=O)Nc2cc(C)ccc2C)SC1=Nc1ccc(S(N)(=O)=O)cc1 (stereo unspecified) | -7.73% |
| CNC(=O)N1c2ccccc2C=Cc2ccccc21 | -2.75% |
| Cc1cccc(C(=O)Nc2nnc(S(=O)(=O)N3CCCCCC3)s2)c1 | -1.9% |
| Cc1cc(C)c(NC(=O)CSc2nc3ccncc3[nH]2)c(C)c1 | 8.2% |
| COc1ccc(CCNC(=O)CSc2nc(-c3ccc(OC)c(OC)c3)ccc2C#N)cc1 | -0.296% |
| COc1cccc(CNC(=O)CCC2CCCN(C(=O)c3ccoc3C)C2)c1 (stereo unspecified) | 5.76% |

| SMILES | max response |
| --- | --- |
| O=C1N=C(N2CCc3ccccc3C2)S/C1=C\c1ccc(O)cc1 | 10.4% |
| Cc1c(C)c2ccc(OCC(=O)N3CCC(C(=O)O)CC3)c(C)c2oc1=O | -2.07% |
| Cc1ccccc1NC(=O)NCc1ccco1 | 9.11% |
| Cc1cc(OCC(=O)N2CCN(c3ncccn3)CC2)ccc1Cl | -2.98% |
| CS(=O)(=O)N(C(=O)NC(=O)NC1CCS(=O)(=O)C1)C1CCCCC1 (stereo unspecified) | -1.14% |
| CCNC(=S)NNC(=O)c1ccc2ncccc2c1 | 23.2% |
| COc1ccccc1/C=C/C(=O)NC1CC2CCC1C2 (stereo unspecified) | 14.3% (active) |
| O=C(CSc1ccsc1[N+](=O)[O-])N1CCCCC1 | 26.9% |
| O=C(Nc1nc2c(F)cc(F)cc2s1)C1COc2ccccc2O1 (stereo unspecified) | 24.7% (active) |
| Cc1cccn2c(=O)c(/C=C(\C#N)C(N)=O)c(N3CCCCCC3)nc12 | 12.8% |
| COC(=O)COc1ccc2c(c1C)O/C(=C\c1ccco1)C2=O | 8.5% |
| CCCc1nnc(SCC(=O)N2C(C)CCCC2C)n1CC (stereo unspecified) | 7.27% |
| COc1cccc(-c2noc(C3CCCN(C(=O)c4ccc(F)cc4)C3)n2)c1 (stereo unspecified) | 20.6% (active) |
| Cc1ccc(-n2c(Cc3cccs3)nnc2SCC(=O)OC(C)C)cc1 | 18.3% |
| Cc1cc(Cl)ccc1OCc1nc(-c2ccncc2)no1 | 35.5% (active) |
| O=C(N/N=C/c1ccc(OC(=O)c2ccccc2Cl)cc1)c1ccc(O)cc1 | -3.06% |
| Oc1ccc(-c2[nH]ncc2-c2nc3ccccc3s2)c(O)c1 | 10.7% |
| Cc1cccc(COc2ccccc2/C=N/Nc2ccc([N+](=O)[O-])cc2)c1 | -0.989% |
| CC1=C(C)CC(C(=O)NNC(=O)c2csc3c2CCC(C(C)(C)C)C3)C(C(=O)O)C1 (stereo unspecified) | -0.879% |
| O=C(O)c1ccc(N/N=C/c2ccc3ncccc3c2)cc1 | 40% (active) |
| COc1ccc(NC(=O)CN2C(=O)COc3ccc(S(=O)(=O)N4CCOCC4)cc32)cc1 | -5.3% |
| CCOc1cccc(/C=C/c2ccc3ccccc3n2)c1OC(C)=O | 25.2% (active) |
| COC1=C(N2CCOCC2)C(=O)c2ccccc2C1=O | 0.793% |
| COc1cccc(-c2nnc(NC(=O)c3ccc(S(=O)(=O)N(CC(C)C)CC(C)C)cc3)o2)c1 | -5.08% |

| SMILES | max response |
| --- | --- |
| CCOC(=O)N1CCN(S(=O)(=O)N2CCCC(C(=O)NCCCN3CCC(C)CC3)C2)CC1 (stereo unspecified) | 1.6% |
| CCCCn1c(=O)c(CCC(=O)OCC(=O)Nc2ccc(C)c(Cl)c2)nc2ccccc21 | -1.67% |
| Cc1ccc(OCc2n[nH]c(=S)n2-c2ccc(C)cc2)cc1 | -1.5% |
| COc1ccccc1-c1nc(C#N)c(N2CCC(C(N)=O)CC2)o1 | -3.17% |
| O=[N+]([O-])c1ccc(N/N=C/c2ccccc2)cc1 | 34.7% (active) |
| Cc1csc(NC(=O)NC2(C(F)(F)F)Oc3ccccc3O2)n1 | 1.16% |
| Cn1c(CSCC(=O)Nc2ccccc2)nnc1SCc1ccccc1 | 1.76% |
| COCCCNc1nc2c(-c3cccc(C(F)(F)F)c3)nnn2c2ccccc12 | -2.05% |
| Cc1ccc(C(=O)NCC(=O)NCc2cc(=O)n(C)c(=O)n2C)cc1 | -0.788% |
| COc1ccc2ccccc2c1CNCc1ccccn1 | 20.7% (active) |
| Cc1ccc(-c2nnc(SC(C)C#N)n2N)cc1 (stereo unspecified) | 5.06% |
| Cc1cc(Oc2ccccc2)nc(N2CCOCC2)n1 | 11.6% |
| COc1ccc(C(=O)Nc2ccccc2C(=O)NCc2ccco2)cc1 | -2.2% |
| CCCCC(=O)NCc1ccc(F)cc1 | -4.14% |
| CS(=O)(=O)Nc1cccc(-c2cn3ccccc3n2)c1 | 19.3% (active) |
| Cc1ccc(C(=O)Nc2c(C#N)c(C)c(C)n2Cc2ccccc2)cc1 | -2.66% |
| CCc1ccc(NC2Nc3cc(C)nn3S2)cc1 (stereo unspecified) | 49.2% (active) |
| O=C(NCCCN1CCOCC1)c1cc(-c2cccc(O)c2)on1 | 2.22% |
| CC(C)NC(=O)C(=O)N/N=C/c1ccco1 | 6.82% |
| CCOc1ccccc1NC(=S)NC(=O)CCc1ccccc1 | 1.38% |
| COC(=O)[C@@H](NC(=O)Nc1cc(Cl)ccc1C)C(C)C | -5.71% |
| CCN(CC(=O)NCC(=O)Nc1cccc(C)c1C)Cc1ccccc1 | -0.652% |
| COc1ccc(C(=O)NC(=S)NC2CCCCC2)cc1 | 72.8% (active) |
| Cc1nn(-c2ccccc2)c(C)c1/C=N/NC(=O)CSc1nc2ccccc2c(=O)n1-c1ccccc1 | -2.06% |
